{"source": "PubChem BioAssay (Tox21)", "note": "Results filed as inconclusive are left out. Values without a mark were called inactive. Calls follow the shape of the dose curve; as a rule, active = well fitted cell-killing curve with a large enough effect in the repeat runs; inconclusive = weak or mixed curves; inactive = flat fitted curve, though single readings scatter."}
{"test": "qHTS assay to identify small molecule antagonists of the estrogen receptor beta (ER-beta) signaling pathway - cell viability counter screen (AID 1259382); also: % is scaled to controls: 0 for no effect and ±100 for the full control effect; nearly all actives have a fitted effect of over 55% in size", "details": "ER-beta-UAS-bla HEK293T viability, CellTiter-Glo luminescence, 16 h; series mostly up to 92.4 µM; activity change, negative = cytotoxicity: at the top concentration", "from_the_text": "U.S. Tox21 Program National Center for Advancing Translational Sciences [NCATS] NIH Chemical Genomics Center [NCGC] U.S. Environmental Protection Agency [EPA] National Institutes of Environmental Health Sciences [NIEHS] National Toxicology Program [NTP] U.S. Food and Drug Administration [FDA] Tox21 Assay Overview: Estrogen receptor (ER), a nuclear hormone receptor, plays an important role in development, metabolic homeostasis and reproduction. Two subtypes of ER, ER-alpha and ER-beta, have similar expression patterns with some uniqueness in both types. Endocrine disrupting chemicals (EDCs) and their interactions with steroid hormone receptors like ER causes disruption of normal endocrine function. To identify the compounds that inhibit ER signaling, an ER-beta-UAS-bla GripTite cell line (Life Technologies, Madison, WI, USA) containing a beta-lactamase reporter gene under the control of an UAS response element was used to screen Tox21 10K compound library. The cytotoxicity of the Tox21 compound library against the ER-beta-bla cell line was tested in parallel by measuring the cell viability using CellTiter-Glo assay in the same wells.\nTox21 Assay Protocol Summary: ER-beta-UAS-bla HEK293T cells were dispensed at 2,000 cells/4 uL of assay medium containing 2% charcoal stripped FBS per well into black wall/clear-bottom 1536-well plates using a Multidrop Combi (ThermoFisher Scientific, Waltham, MA) dispenser. After the assay plates were incubated at a 37C and 5% CO2 for 6 hr, 23 nL of compounds dissolved in DMSO, positive controls or DMSO only was transferred to the assay plate by a Pintool station (Kalypsys, San Diego, CA), followed by addition of 1 uL (1nM as final concentration) of 17-beta-estradiol (E2) in assay medium using a Flying Reagent Dispenser (FRD, Aurora Discovery, San Diego, CA). The plates were incubated at 37C and 5% CO2 for 16 hr. Then 1 uL of LiveBLAzer B/G FRET substrate was added using a Flying Reagent Dispenser, the plates were incubated at room temperature for 2 hours, and fluorescence intensity was measured by an Envision plate reader (PerkinElmer, Shelton, CT). For cell viability readout that measures cytotoxicity, 4 uL/well of CellTiter-Glo reagent was added into the assay plates using a FRD. After 30 min incubation at room temperature, the luminescence intensity in the plates was measured using a ViewLux (PerkinElmer) plate reader."}
{"molecule": "C=CCOCC(O)CCl", "note": "(stereo not given)", "activity change, negative = cytotoxicity": "-2.1%"}
{"molecule": "Cc1ccccc1C(=O)N1CC/C(=N\\OS(=O)(=O)O)c2ccc(Cl)cc21", "activity change, negative = cytotoxicity": "5.95% [at 42.5 µM]"}
{"molecule": "CC(=O)OC[C@H]1O[C@@H](OC(C)=O)[C@H](OC(C)=O)[C@@H]1OC(C)=O", "activity change, negative = cytotoxicity": "5.38% [at 42.5 µM]"}
{"molecule": "CCCCCCCCCCCCCC(=O)OC", "activity change, negative = cytotoxicity": "3.17%"}
{"molecule": "CCCOC(=O)CCCCC(=O)OCCC", "activity change, negative = cytotoxicity": "-0.0249%"}
{"molecule": "CC(C)COC(=O)CCCCC(=O)OCC(C)C", "activity change, negative = cytotoxicity": "-2.84%"}
{"molecule": "CN(C)CCOCCN(C)CCO", "activity change, negative = cytotoxicity": "6.06%"}
{"molecule": "CC(=O)OC(C)(C)Cc1ccccc1", "activity change, negative = cytotoxicity": "10.9%"}
{"molecule": "O=c1[nH]c(=O)c2ccccc2o1", "activity change, negative = cytotoxicity": "12.2% [at 42.5 µM]"}
{"molecule": "CCOC(=O)CCc1ccccc1", "activity change, negative = cytotoxicity": "3.16%"}
{"molecule": "C=CCCCCCCCCCCC", "activity change, negative = cytotoxicity": "4.44% [at 8.39 µM]"}
{"molecule": "CCCCCCCCCCCCCCCCCCN(C)C", "activity change, negative = cytotoxicity": "-0.796% [at 42.5 µM]"}
{"molecule": "CC(=O)Nc1ccc(C)cc1", "activity change, negative = cytotoxicity": "5.43%"}
{"molecule": "Cc1oc(=O)oc1CN1CCN(c2cc3c(cc2F)c(=O)c(C(=O)O)c2n3C(C)S2)CC1", "note": "(stereo not given)", "activity change, negative = cytotoxicity": "-2.03% [at 42.5 µM]"}
{"molecule": "CNC(=O)NC", "activity change, negative = cytotoxicity": "3.47%"}
{"molecule": "F[Si-2](F)(F)(F)(F)F", "activity change, negative = cytotoxicity": "2.11%"}
{"molecule": "CNC(=O)C(c1ccccc1)c1ccccc1", "activity change, negative = cytotoxicity": "7.08%"}
{"molecule": "O=C(c1ccc2c(c1)C(=O)OC2=O)c1ccc2c(c1)C(=O)OC2=O", "activity change, negative = cytotoxicity": "0.233%"}
{"molecule": "CCN(CCO)c1cccc(C)c1", "activity change, negative = cytotoxicity": "1.11%"}
{"molecule": "CNCc1ccccc1", "activity change, negative = cytotoxicity": "5.37% [at 42.5 µM]"}
{"molecule": "Cn1c(=O)c2c(ncn2CC2OCCO2)n(C)c1=O", "activity change, negative = cytotoxicity": "-0.83% [at 42.5 µM]"}
{"molecule": "CC(=O)OC(C(=O)c1ccccc1)c1ccccc1", "note": "(stereo not given)", "activity change, negative = cytotoxicity": "-0.461%"}
{"molecule": "Cc1nc(C)nc(N2C[C@@H](C)N(c3ccnc([C@@H](C)O)n3)[C@@H](C)C2)n1", "activity change, negative = cytotoxicity": "-7.52% [at 42.5 µM]"}
{"molecule": "O=c1[nH]c(=O)c2[nH]c(=O)[nH]c2[nH]1", "activity change, negative = cytotoxicity": "3.94% [at 8.39 µM]"}
{"molecule": "COc1cc2c3cc1Oc1cc(ccc1O)C[C@@H]1c4c(cc(OC)c(O)c4Oc4ccc(cc4)C[C@@H]3N(C)CC2)CC[N+]1(C)C", "activity change, negative = cytotoxicity": "7.56% [at 42.5 µM]"}
{"molecule": "COCC(=O)Nc1c(I)c(C(=O)NCC(O)CO)c(I)c(C(=O)N(C)CC(O)CO)c1I", "note": "(stereo not given)", "activity change, negative = cytotoxicity": "1.55% [at 42.5 µM]"}
{"molecule": "CCN(Cc1cccc(S(=O)(=O)O)c1)c1ccccc1", "activity change, negative = cytotoxicity": "-5.87%"}
{"molecule": "CC(C)CCCCCCOC(=O)C1CCCCC1C(=O)OCCCCCCC(C)C", "note": "(stereo not given)", "activity change, negative = cytotoxicity": "1.37%"}
{"molecule": "O=[Si]=O", "activity change, negative = cytotoxicity": "7.89%"}
{"molecule": "COc1ccc(/C=N/NC(=O)c2ccncc2)cc1OC", "activity change, negative = cytotoxicity": "-1.46% [at 42.5 µM]"}
{"molecule": "CCCCC[Si](OCC)(OCC)OCC", "activity change, negative = cytotoxicity": "0.07%"}
{"molecule": "CCCCCCCCCCCCOC(C)=O", "activity change, negative = cytotoxicity": "3.87%"}
{"molecule": "CC(=O)OCCCc1ccccc1", "activity change, negative = cytotoxicity": "1.11%"}
{"molecule": "CCCCCCCCC(=O)OCC", "activity change, negative = cytotoxicity": "10.8%"}
{"molecule": "CC(C)COC(=O)/C=C/c1ccccc1", "activity change, negative = cytotoxicity": "0.165%"}
{"molecule": "C=CCOCC(CO)(COCC=C)COCC=C", "activity change, negative = cytotoxicity": "10.2% [at 42.5 µM]"}
{"molecule": "O=C1OC(=O)c2cc(Oc3ccc4c(c3)C(=O)OC4=O)ccc21", "activity change, negative = cytotoxicity": "0.229%"}
{"molecule": "O=C1CC[C@H](C(=O)N2CCCCC2)N1", "activity change, negative = cytotoxicity": "0.773% [at 42.5 µM]"}
{"molecule": "O=C1OC(=O)c2ccccc21", "activity change, negative = cytotoxicity": "10.9%"}
{"molecule": "CCOC(=O)CC#N", "activity change, negative = cytotoxicity": "10.7%"}
